sEH activator: soluble epoxide hydrolase (human) activation. activation, % at 2 µM. purified human sEH enzymatic activity, activator screen. 91,000 tested, 0.04% active; in the data active = activation above about 37%
sEH inh: soluble epoxide hydrolase (human) inhibition; recombinant human sEH enzymatic activity assay; P34913; inhibition, % at 2 µM; 91,000 tested, 0.34% active; in the data active = inhibition above about 80%
PostGolgi yeast: growth inhibition of a yeast mutant, post-Golgi transport screen; post-Golgi transport phenotypic cell assay; inhibition, % at 10 µM; 98,000 tested, 0.9% active; AID 739;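 note: yeast cells grown in 1536-well plates; yeast grown about 18 h at 30C before absorbance read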
PostGolgi ctrl: yeast control strain growth, post-Golgi counter-screen | AID 738 | 98,000 tested, 5% active | efflux-deficient yeast background strain, growth absorbance A615, 16 h | inhibition, % at 10 µM
Cav32 inh: blocks human Cav3.2 T-type calcium channel; Cav3.2-expressing cells, Fluo-4 calcium fluorescence FDSS; stronger effect = lower value; O95180; B-score at 10 µM; 100,000 tested, 4% active;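 active = single-dose well whose peak fluorescence ratio is a statistical outlier from its plate by either plate-standardised score or position-corrected B-score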
Target sequence (O95180 whole entry, looked up): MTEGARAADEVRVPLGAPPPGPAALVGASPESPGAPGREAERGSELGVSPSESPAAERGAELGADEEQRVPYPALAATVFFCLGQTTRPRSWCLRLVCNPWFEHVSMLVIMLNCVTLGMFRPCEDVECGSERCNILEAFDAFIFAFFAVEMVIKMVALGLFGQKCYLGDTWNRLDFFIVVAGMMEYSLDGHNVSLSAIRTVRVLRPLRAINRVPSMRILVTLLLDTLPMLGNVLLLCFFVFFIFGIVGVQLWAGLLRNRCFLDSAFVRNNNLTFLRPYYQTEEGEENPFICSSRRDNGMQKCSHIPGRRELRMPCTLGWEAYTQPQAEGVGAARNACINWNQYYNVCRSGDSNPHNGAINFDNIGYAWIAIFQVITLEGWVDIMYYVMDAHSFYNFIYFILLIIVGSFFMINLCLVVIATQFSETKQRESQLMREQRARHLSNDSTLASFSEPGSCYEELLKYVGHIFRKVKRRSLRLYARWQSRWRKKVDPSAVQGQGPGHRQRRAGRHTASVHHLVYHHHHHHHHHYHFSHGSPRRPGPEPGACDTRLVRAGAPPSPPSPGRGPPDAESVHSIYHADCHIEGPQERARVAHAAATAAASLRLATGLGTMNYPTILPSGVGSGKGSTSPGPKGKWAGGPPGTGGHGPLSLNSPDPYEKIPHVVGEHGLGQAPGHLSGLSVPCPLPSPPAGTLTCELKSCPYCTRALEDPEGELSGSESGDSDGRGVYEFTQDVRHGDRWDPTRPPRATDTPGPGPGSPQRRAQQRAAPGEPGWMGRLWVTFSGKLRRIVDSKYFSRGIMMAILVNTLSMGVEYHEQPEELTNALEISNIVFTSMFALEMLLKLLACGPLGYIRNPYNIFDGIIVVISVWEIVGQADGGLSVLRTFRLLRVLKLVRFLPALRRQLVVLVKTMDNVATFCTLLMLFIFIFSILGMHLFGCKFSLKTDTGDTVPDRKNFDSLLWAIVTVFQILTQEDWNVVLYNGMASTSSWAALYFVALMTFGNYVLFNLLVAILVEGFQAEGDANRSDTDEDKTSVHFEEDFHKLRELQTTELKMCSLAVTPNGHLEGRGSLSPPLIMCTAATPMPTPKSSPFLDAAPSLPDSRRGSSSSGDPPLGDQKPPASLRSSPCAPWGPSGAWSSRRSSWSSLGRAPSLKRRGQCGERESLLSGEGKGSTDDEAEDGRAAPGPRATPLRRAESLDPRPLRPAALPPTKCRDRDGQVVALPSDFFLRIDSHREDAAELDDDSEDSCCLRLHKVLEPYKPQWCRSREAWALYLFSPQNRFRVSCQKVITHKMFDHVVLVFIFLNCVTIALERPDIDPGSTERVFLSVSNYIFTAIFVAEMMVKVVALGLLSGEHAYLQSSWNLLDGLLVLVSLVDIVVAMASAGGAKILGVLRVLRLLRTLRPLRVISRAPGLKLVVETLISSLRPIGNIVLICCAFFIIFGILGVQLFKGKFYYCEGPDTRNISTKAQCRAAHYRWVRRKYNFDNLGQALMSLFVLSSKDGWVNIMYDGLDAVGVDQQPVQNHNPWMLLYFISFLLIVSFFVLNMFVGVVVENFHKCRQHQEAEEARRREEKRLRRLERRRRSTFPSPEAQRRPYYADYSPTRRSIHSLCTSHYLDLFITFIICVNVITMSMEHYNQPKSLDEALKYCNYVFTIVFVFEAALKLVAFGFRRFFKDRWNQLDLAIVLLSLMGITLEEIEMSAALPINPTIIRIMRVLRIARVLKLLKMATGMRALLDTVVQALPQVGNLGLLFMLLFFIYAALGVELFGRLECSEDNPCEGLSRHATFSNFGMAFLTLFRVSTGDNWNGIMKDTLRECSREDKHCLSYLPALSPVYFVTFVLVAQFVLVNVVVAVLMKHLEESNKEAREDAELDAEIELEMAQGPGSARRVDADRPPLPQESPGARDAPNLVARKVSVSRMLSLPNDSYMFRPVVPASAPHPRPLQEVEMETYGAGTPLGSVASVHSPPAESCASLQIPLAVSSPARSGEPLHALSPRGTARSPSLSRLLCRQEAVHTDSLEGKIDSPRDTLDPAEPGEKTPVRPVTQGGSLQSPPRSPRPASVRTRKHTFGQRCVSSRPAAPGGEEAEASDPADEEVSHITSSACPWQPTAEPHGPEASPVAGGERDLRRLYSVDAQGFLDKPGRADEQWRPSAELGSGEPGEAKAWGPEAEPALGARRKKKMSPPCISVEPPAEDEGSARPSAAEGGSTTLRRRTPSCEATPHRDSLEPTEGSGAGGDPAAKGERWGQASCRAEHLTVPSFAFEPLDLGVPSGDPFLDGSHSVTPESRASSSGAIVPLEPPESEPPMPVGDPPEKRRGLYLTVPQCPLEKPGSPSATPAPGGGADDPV
Starred values were filed as active, the others as inactive. This is a sample that favours compounds with a hit; in the whole collection about 7.8% have one here. Cut-off read from the data, not from the text of the source, unless noted: active = inhibition above about 30%; inactive = the rest.

Results for COc1ccccc1-c1noc(-c2ccccc2C(=O)Nc2ccccc2)n1 ?
sEH activator: 8; sEH inh: -6; PostGolgi yeast: 7; PostGolgi ctrl: 27; Cav32 inh: -0.025

How did O=C(c1ccco1)N1CCN(c2ncnc3scc(-c4cccs4)c23)CC1 do in these assays?
sEH activator: -13; sEH inh: 16; PostGolgi yeast: -2; PostGolgi ctrl: 27; Cav32 inh: -3.1

Results for C/C(=C\C(=O)c1ccncc1)Nc1ccccc1O ?
sEH activator: -14; sEH inh: 15; PostGolgi yeast: 9; PostGolgi ctrl: 3; Cav32 inh: -5.7*

What do the screens show for `CCOc1ccc(NC(=O)C23CC4CC(C2)CC(c2ccccc2)(C4)C3)cc1`?
sEH activator: -38; sEH inh: 40; PostGolgi yeast: 7; PostGolgi ctrl: 14; Cav32 inh: -1.9*

What do the screens show for `Cc1ccc(C2=NC(C)(C)N=C2SCC(=O)Nc2ccc(Cl)cc2)cc1`?
sEH activator: -2; sEH inh: -1; PostGolgi yeast: 13; PostGolgi ctrl: 34*; Cav32 inh: -4.7*

How did O=C(COc1ccc2ccccc2c1)NCCn1ccc2ccccc21 do in these assays?
sEH activator: 4; sEH inh: -5; PostGolgi yeast: -22; PostGolgi ctrl: 48*; Cav32 inh: -2.7

What do the screens show for `Cc1ccc(C(=O)Nc2ccc(OCc3ccccc3)cc2)cc1[N+](=O)[O-]`?
sEH activator: 16; sEH inh: -18; PostGolgi yeast: -2; PostGolgi ctrl: 13; Cav32 inh: -1.5

What do the screens show for `CCc1nnc(NC(=O)c2ccc3c(c2)C(=O)N(CC)C3=O)s1`?
sEH activator: 2; sEH inh: -5; Cav32 inh: 1.1

What do the screens show for `CCCN(CCC)C(=O)CSc1nc2n[nH]c(C)c2c(=N)n1-c1ccc(OCC)cc1`?
PostGolgi yeast: -3; PostGolgi ctrl: 15; Cav32 inh: -6.2*

What do the screens show for `Cc1noc(C(=O)N2CC3(C)CC2CC(C)(C)C3)c1Cl` (centres undefined)?
PostGolgi yeast: -4; PostGolgi ctrl: 6; Cav32 inh: 0.28

Results for Cn1c(=O)c2c(nc(NCc3ccc4c(c3)OCO4)n2Cc2ccc(F)cc2)n(C)c1=O ?
sEH activator: -12; sEH inh: 12; PostGolgi yeast: -8; PostGolgi ctrl: 19; Cav32 inh: -4.3*

How did Cc1onc(-c2ccccc2)c1-c1nc2ccccc2c(=O)o1 do in these assays?
sEH activator: -2; sEH inh: 0; PostGolgi yeast: 12; PostGolgi ctrl: 32*; Cav32 inh: 1.4

How did COC(=O)CCC(=O)NNC(=O)CCCOc1ccc(Cl)cc1Cl do in these assays?
sEH activator: -3; sEH inh: 0; PostGolgi yeast: 2; PostGolgi ctrl: 7; Cav32 inh: -0.095

Results for COc1ccc(-c2cc(C(=O)N3CCCc4ccccc43)no2)cc1 ?
sEH activator: 14; sEH inh: -14; PostGolgi yeast: 1; PostGolgi ctrl: 9

Results for COc1ccc(C(=O)CSc2nnc(CNc3nc(-c4ccccc4)cs3)n2C)cc1 ?
sEH activator: 9; sEH inh: -8; PostGolgi yeast: -1; PostGolgi ctrl: 22; Cav32 inh: -5.7*

Results for c1ccc2nc3ccccc3nc2c1 ?
Cav32 inh: -4.4*

What do the screens show for `Cc1ccc(SCCNC(=S)Nc2cc(C)ccc2C)cc1`?
sEH activator: 1; sEH inh: -1; PostGolgi yeast: -2; PostGolgi ctrl: 15; Cav32 inh: -4.1*

Results for CC(=O)/C(=C/N(C)C)Sc1ccc(C)cc1 ?
sEH activator: 4; sEH inh: -3; PostGolgi yeast: 0; PostGolgi ctrl: -1; Cav32 inh: -0.11

How did CCOC(=O)C1=C(C)NC(=O)NC1c1c(O)ccc2ccccc12 (centres undefined) do in these assays?
PostGolgi yeast: 0; PostGolgi ctrl: 1; Cav32 inh: -0.75

How did Cc1ccc2nc3c(cc2c1)CN(Cc1ccco1)C(=NCC1CCCO1)S3 (centres undefined) do in these assays?
sEH activator: -8; sEH inh: 4; PostGolgi yeast: -1; PostGolgi ctrl: 43*; Cav32 inh: -1.1

How did O=C(NCc1ccccc1)c1ccc(C(=O)N(C2CCCCC2)C2CCCCC2)cc1 do in these assays?
sEH activator: -13; sEH inh: 13; PostGolgi yeast: 8; PostGolgi ctrl: 52*; Cav32 inh: -5.9*

How did Fc1ccccc1Nc1nc2ccccc2n2nnnc12 do in these assays?
PostGolgi yeast: 3; PostGolgi ctrl: 51*; Cav32 inh: -0.81

How did Cc1ccc(CC(=O)Nc2nc3c(s2)CCCC3)cc1 do in these assays?
sEH activator: -11; sEH inh: 11; PostGolgi yeast: -2; PostGolgi ctrl: 3; Cav32 inh: -5.2*

What do the screens show for `C=CCn1c(=O)/c(=C2/SC(C)=C(C)N2CC)s/c1=C1/C(=O)N(C)C(=S)N1c1ccccc1`?
sEH activator: 3; sEH inh: -5

What do the screens show for `O=c1c2ccccc2nc(SCc2cccc(F)c2)n1Cc1ccco1`?
sEH activator: 1; sEH inh: -1; PostGolgi yeast: 4; PostGolgi ctrl: 31*; Cav32 inh: -3.4

How did Cc1ccc(S(=O)(=O)N(CC(=O)N2CCCCC2)c2cccc(C)c2)cc1 do in these assays?
sEH activator: 12; sEH inh: -10; Cav32 inh: 1.3

What do the screens show for `O=C(Nc1ccc2c(c1)OCO2)C(c1ccc(Cl)cc1)N1CCC2(CC1)OCCO2` (centres undefined)?
sEH activator: 5; sEH inh: -4; PostGolgi yeast: 1; PostGolgi ctrl: 18; Cav32 inh: -6.7*

How did COC(=O)C1=C(C)Nc2nnnn2C1c1ccccc1Cl (centres undefined) do in these assays?
sEH activator: 12; sEH inh: -8; Cav32 inh: -0.42

Results for Cc1ccc(COc2coc(CO)cc2=O)cc1 ?
sEH activator: 9; sEH inh: -10; PostGolgi yeast: 10; PostGolgi ctrl: 1; Cav32 inh: 1.1

How did O=C(CSc1ccccc1)NCc1ccco1 do in these assays?
sEH activator: -13; sEH inh: 16; Cav32 inh: 0.85

What do the screens show for `CCC(C)(C(=O)NC1CCCC1)N(Cc1ccco1)C(=O)c1ccc2c(c1)OCO2` (centres undefined)?
sEH activator: -1; sEH inh: 2; PostGolgi yeast: -3; PostGolgi ctrl: 9; Cav32 inh: -3.6*

How did CC(C)Oc1ccc(CNC(=O)CC(c2ccccc2)c2cc(Cl)ccc2O)cc1 (centres undefined) do in these assays?
sEH activator: 0; sEH inh: 3; PostGolgi yeast: 1; PostGolgi ctrl: 24; Cav32 inh: -3.5*

How did COc1ccc(CC(=O)NNC(=S)Nc2ccc(Br)cc2)cc1 do in these assays?
sEH activator: -18; sEH inh: 18; PostGolgi yeast: 1; PostGolgi ctrl: 10; Cav32 inh: -2.1
